Rows were chosen to be rich in hits. Some 7.3% of all compounds tested hit in one or more screens of this group.
FLuc counter – inhibits or activates purified firefly luciferase, miR-21 counter-screen. purified FLuc, Km substrates, luminescence inhibition. Potency, µM (highest dose often 57.5 µM), for the others: at the top dose activity change, negative = inhibition, actives largely listed as inhibitors. 6.9% of 360,000 active. AID 588342;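 also: plate controls were vehicle for no effect and reference inhibitor for full effect; nearly all actives have a fitted effect of over 55% in size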
Target sequence (P08659 whole entry, looked up): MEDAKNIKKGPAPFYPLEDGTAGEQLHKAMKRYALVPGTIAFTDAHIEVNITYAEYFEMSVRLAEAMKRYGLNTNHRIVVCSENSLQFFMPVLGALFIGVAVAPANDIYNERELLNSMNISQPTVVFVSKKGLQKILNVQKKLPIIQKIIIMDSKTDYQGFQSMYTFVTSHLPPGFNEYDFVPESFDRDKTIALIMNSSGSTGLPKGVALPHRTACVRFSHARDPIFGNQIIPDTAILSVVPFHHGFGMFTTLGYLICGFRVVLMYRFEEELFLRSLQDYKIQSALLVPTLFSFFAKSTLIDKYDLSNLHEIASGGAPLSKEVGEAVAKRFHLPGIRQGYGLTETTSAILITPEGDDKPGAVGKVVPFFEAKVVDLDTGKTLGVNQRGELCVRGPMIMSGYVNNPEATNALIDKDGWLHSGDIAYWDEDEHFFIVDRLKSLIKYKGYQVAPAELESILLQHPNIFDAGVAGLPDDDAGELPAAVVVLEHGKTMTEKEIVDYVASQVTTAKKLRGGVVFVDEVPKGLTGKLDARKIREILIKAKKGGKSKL
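Purified P. pyralis luciferase, 10 nM final, with Km-level 10 uM D-luciferin and 10 uM ATP in 50 mM Tris acetate pH 7.5, 10 mM Mg acetate, 0.01% Tween-20, 0.05% BSA; 6-point qHTS titration about 60 µM downward; luminescence read.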
ELG1 genotoxic – inducers of genotoxicity in HEK293T ELG1-luciferase cells; HEK293T ELG1-luciferase reporter, luminescence, 16 h; Potency, µM (top dose mostly 46 µM), without a hit: at the top dose activity change, positive = activation, actives largely listed as activators; 1.3% of 330,000 active; also: % of control where 0% means no effect; nearly all actives have a fitted effect of over 60% in size
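Step 1: seed 2,000 HEK293T ELG1-luciferase cells per well. Step 2: add compound or DMSO, incubate 16 hr at 37 °C. Step 3: ONE-Glo, 30 min at room temperature, read luminescence.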
NPC1 promoter act – activates the NPC1 promoter; Huh7 NPC1 promoter luciferase reporter, 24 h; Potency, µM (titrated, usually from 9.22 µM), for the others: at the top dose activation, hits mostly activators; 2.4% of 320,000 active; also: % of control where 0% means no effect; nearly all actives have a fitted effect of over 60% in size
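Readout is luciferase luminescence, reflecting NPC1 promoter activation in stably transfected Huh7 cells after 24 h compound exposure at 37 °C in reduced-serum medium with 10% FBS.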
Rab9 prom act – activates the Rab9 promoter. 2.8% of 320,000 active. Potency, µM (series often up to 9.22 µM), for inactives: top-dose activation, negative = inhibition, hits mostly activators. Huh7 Rab9 promoter-luciferase reporter, luminescence, 24 h; also: % of control where 0% means no effect; nearly all actives have a fitted effect of over 60% in size
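Luminescence read-out: Huh7 cells stably expressing Rab9-luciferase, treated 24 h with compound at 37 °C, then lysed with luciferase reagent for 10 min at ambient before reading.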
Luc counter – counter-screen: inhibitors of Kinase-Glo firefly luciferase. 0.28% of 200,000 active. Potency, µM (top dose mostly 38.3 µM), for the others: at the top dose activity change, negative = inhibition, usual class: inhibitors. Kinase-Glo luciferase, ATP luminescence, 8 min; also: % is scaled to controls: 0 for no effect and ±100 for the full control effect; nearly all actives have a fitted effect of over 60% in size
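Inhibition of Kinase-Glo luciferase light generation was assessed at 10 uM ATP in pH 7.2 imidazole buffer, with luminescence measured after eight minutes at ambient temperature.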
SMN2 splice up – SMN2 splice variant enhancement. HEK293 SMN2-luciferase splicing reporter, luminescence, 30-36 h. Potency, µM (highest dose often 46.1 µM), for inactives: top-dose activity change, positive = activation, most hits filed as activators. 2.8% of 210,000 active. AID 1458; also: % of control where 0% means no effect; nearly all actives have a fitted effect of over 55% in size
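HEK293 cells carry an SMN2 […]–luciferase reporter in which exon 7 inclusion puts luciferase in frame. Cells were plated 10-12 h before compound addition, then incubated 30-36 h at 37C. ONE-Glo luminescence was read; sodium butyrate at 4.5 mM final served as control.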
An asterisk follows results filed as active; ? = inconclusive; . = no result given; [ ] = another dose, or the depositor's remark. Calls follow the shape of the dose curve; as a rule, active = well fitted curve in the direction sought with a large enough effect; inconclusive = small, poorly fitted or top-dose-only effect, or another doubt; inactive = no such curve, though single readings can be large; an effect the other way counts as inactive or inconclusive. Potency is read from the fitted curve at half-maximal effect.

SMILES	FLuc counter	ELG1 genotoxic	NPC1 promoter act	Rab9 prom act	Luc counter	SMN2 splice up
CCOC(=O)c1c(N)sc2c1CCN(Cc1ccccc1)C2	.	.	.	.	-1%[39.9 µM]	.
N#Cc1ccc(N2Cc3ccccc3C2=NC(=O)c2cccnc2Cl)cc1	?	10%	19%	?	-16%	46%
Oc1ccc(Cl)cc1C1=NNC(c2cccs2)C1 (configuration not stated)	?	-16%	-5%	7%	.	.
COc1ccccc1N1CCN(c2ncnc3c2oc2ccccc23)CC1	27µM*	?	-24%	-20%	.	.
CC(=O)N1CCC(N(Cc2ccco2)C(=O)Nc2ccc(Br)cc2F)CC1	1%	.	.	.	.	.
COC(=O)c1nc2n(n1)C(c1cc(OC)ccc1OC)C(C(=O)Nc1ccc(C)cc1C)=C(C)N2 (configuration not stated)	-3%	.	.	.	.	0%
CC(=O)NCCC(=O)Nc1nc(-c2c[nH]c3ccccc23)cs1	?	4%	-1%	13%	.	.
Cc1cnc(CNc2cc(-c3ccoc3)ncn2)cn1	.	.	.	.	-4%	5%
CCOc1ccc(C(=O)Nc2ccc3c(c2)OCCO3)cc1OC	2.7µM*	18µM*	?	?	-14%	13µM*
O=C(Nc1ccc2c(c1)nc1n2CCOC1)c1ccccc1	15µM*	?	2.2µM*	3.2µM*	0%	23%
CCN1CCN(c2cc3c(cc2F)c(=O)c(S(=O)(=O)c2cc(C)cc(C)c2)cn3CC)CC1	0%	.	.	.	.	.
O=C1OC(O)C(C(Cl)Cl)=C1Cl (configuration not stated)	.	.	.	.	.	-1%
CC(=O)NCCNC(=O)c1ccc(-n2c(C)ccc2C)cc1	-7%	23µM*	14%	?	-1%	.
COc1ccc(NC(=O)CSc2ccc(-c3cccs3)nn2)cc1	-9%	.	.	.	.	.
CCn1c(=O)cc(SCC(=O)N2CCOCC2)c2ccccc21	1%	?	-1%	-9%	2%	14µM*
COc1ccc(NC(=O)/C=C/c2ccc(OC)c(OC)c2)cn1	?	-8%	-3%	-6%	-3%	.
CCOC(=O)CC(=O)CSc1nc2c(c(C)c1C#N)CCC2	11µM*	1%	23%	6%	0%	-6%
Cc1cccc(C)c1OCCn1c(CCNC(=O)C2CCCCC2)nc2ccccc21	0%	.	.	.	.	-1%
O=[N+]([O-])c1ccc(O)c(/C=N/Nc2ccc(Cl)nn2)c1	?	7%	3.2µM*	-5%[1.84 µM]	-4%	-66%
O=C(COc1ccccc1-c1nc(-c2ccccc2)no1)Nc1cccc([N+](=O)[O-])c1	-10%	.	.	.	.	.
OCCNCCCCOc1ccc(OCc2ccccc2)cc1	11µM*	?	?	3.5µM*	-5%	16µM*
CCOC(=O)c1ccc(-c2ccc3[nH]c4ccccc4c(=O)c3c2)cc1F	0.54µM*	?	?	-3%	.	.
Fc1ccc(NCc2cn3ccccc3n2)cc1	15µM*	-3%	3.2µM*	4µM*	11µM*	?
COc1ccccc1C(CNC(=O)C1COc2ccccc2O1)N1CCCC1 (configuration not stated)	-9%	0%	-11%	-4%	.	.
COc1ccc(C)c2sc(=NC(=O)c3cccc(N4C(=O)CCC4=O)c3)n(C)c12	6.7µM*	?	?	?	.	.
Cc1ccc(C)c(OCc2cc(C(=O)N3CC[C@H](O)C3)no2)c1	12µM*	?	30%	2.5µM*	.	.
COc1ccc(NC(=O)COCc2cc(-c3cccs3)on2)cc1	-14%	.	.	.	.	.
O=C(c1ccccc1)c1ccc(N2CCOCC2)c(F)c1	11µM*	?	3.5µM*	3.5µM*	-4%	?
CC(C)NC(=O)N1CCCC2(CCN(C(=O)c3cc(C(F)(F)F)cc(C(F)(F)F)c3)CC2)C1	.	.	.	.	-2%	-7%
Brc1ccccc1/C=N/Nc1ccc2ccccc2n1	2.1µM*	?	3.5µM*	4.5µM*	-2%	7.9µM*
